The nature of test [1]: NCI Yeast Anticancer Drug Screen. Data for the rad50 strain (AID 155).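 Note: 0% = growth of vehicle-only cultures of the same strain.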 As to conditions: S. cerevisiae rad50 strain growth inhibition; at 50.0 µM; active compounds read high. In a few lines: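 Growth of the mutant yeast was measured after compound exposure and referenced to vehicle-treated cultures.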
Test [2] in a line: NCI Yeast Anticancer Drug Screen. Data for the mec2-1 strain (AID 157). As to conditions: S. cerevisiae mec2-1 strain, at 50.0 µM, active compounds read high. The method, boiled down:
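Yeast mec2-1 mutant treated with compound. Readout: growth inhibition vs vehicle controls.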

The nature of test [3]: NCI Yeast Anticancer Drug Screen. Data for the sgs1 mgt1 strain (AID 161).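 Note: 0% = growth of cultures given vehicle only.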 As to conditions: S. cerevisiae sgs1 mgt1 strain, at 50.0 µM, active compounds read high. In a few lines:
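Mutant yeast exposed to compound; growth scored against vehicle-only wells.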

Test [4] is described as follows: NCI Yeast Anticancer Drug Screen. Data for the cln2 rad14 strain (AID 165).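 Note: 0% = growth equal to vehicle treated cultures.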 Conditions: S. cerevisiae cln2 rad14 strain, at 50.0 µM, active compounds read high. The method, boiled down:
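cln2 rad14 yeast strain; compound exposure; growth inhibition read vs vehicle controls.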

Test [5] is described as follows: NCI Yeast Anticancer Drug Screen. Data for the bub3 strain (AID 167). Conditions: S. cerevisiae bub3 mutant strain, at 50.0 µM, active compounds read high. The method, boiled down: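 Whole-cell yeast assay. The mutant strain was incubated with compounds, and growth inhibition was determined by comparison with vehicle-treated cells.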
Test [6] is described as follows: NCI Yeast Anticancer Drug Screen. Data for the mlh1 rad18 strain (AID 175). Conditions: S. cerevisiae mlh1 rad18 strain growth inhibition; at 50.0 µM; active compounds read high. The method, boiled down:
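Yeast w/ defined DNA-repair lesions; compound exposure; growth vs vehicle controls → % inhibition.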

Among the data in PubChem BioAssay (NCI) are growth inhibition values, retold here.

Each structure is given as a SMILES string. Compounds without any hit were thinned out: in the full panel of roughly 79,000, 15% have a hit. Unmarked numbers belong to inactive results. The source made the active and inactive calls. Cut-off read from the data, not from the text of the source: active = growth inhibition above about 70%; inactive = the rest.

Turning to `CC1C[C@]2(C)C(=O)N(c3ccccc3)C(=N)[C@@H]2N(C)c2ccccc21` (some centres undefined), the growth inhibition was -14.2% in test [1]; 6.7% in test [2]; -3.55% in test [3]; -4.15% in test [4]; 25.9% in test [5]; -15.8% in test [6].
Take `Clc1ccccc1C=NC1CCCCC1`: the growth inhibition in test [1] was -5.1%; in test [2], -12.2%; in test [3], -0.3%; in test [4], -1.15%; in test [5], -5.85%; in test [6] it was -3.1%.
As to `CC(=O)OCc1cocc1COC(C)=O`, the growth inhibition in test [1] is -17.2%; in test [2] it was -36%; in test [3], 20.4%; in test [4], -3.2%; in test [5] it was -4.1%; in test [6] it was 8.3%.
Take `Nc1ncnc(N)c1NC(=O)c1cccc(F)c1`: the growth inhibition was 0.15% in test [1]; -1.3% in test [2]; -3.7% in test [3]; -39.2% in test [4]; -8.35% in test [5]; 1.5% in test [6].
Turning to `CC1(C)CC(=O)C2(C)C(C1O)C2C1C2C(O)C(C)(C)CC(=O)C21C` (centres undefined), the growth inhibition in test [1] is -11.2%; in test [2] it was 3.25%; in test [3] it was -5.3%; in test [4], -6.75%; in test [5], 8.2%; in test [6], -16.1%.
With `BrCCCCOc1ccccc1`, the growth inhibition in test [1] is 3.5%; in test [2], 2.65%; in test [3], -11.3%; in test [4], -4.25%; in test [5], -2.7%; in test [6], 2.7%.
On to `CO/C=C/CCCNCc1ccccc1`, for which the growth inhibition in test [1] was -4.5%; in test [2], -27.4%; in test [3] it was 20.6%; in test [4], 9.7%; in test [5], 6.3%; in test [6] it was 1.2%.
Consider `CNC1C(O)C(OC2C(N)CC(N)C(OC3OC(CN)C(O)C(O)C3O)C2O)OCC1(C)O` (centres undefined), for which the growth inhibition in test [1] is 27.1%; in test [2], -17.1%; in test [3], -12.7%; in test [4], 4.85%; in test [5], 9.9%; in test [6] it was 20.6%.
With `CCCCCCCCCCCCSSC(=S)OC(C)C`, the growth inhibition was 46.7% in test [1]; 37.7% in test [2]; 45.5% in test [3]; 16.9% in test [4]; 43.6% in test [5]; 44.5% in test [6].
In the case of `COC1CC(NC(C)=O)C(OC(C)=O)C(C)O1` (centres undefined), the growth inhibition in test [1] is -1.5%; in test [2], -9.6%; in test [3] it was -5.65%; in test [4] it was -29.2%; in test [5], -7.55%; in test [6], -1.4%.
With `CCc1nc(N)nc(N)c1-c1ccc(N(CC)Cc2ccccc2)c([N+](=O)[O-])c1`, the growth inhibition in test [1] is 7.35%; in test [2], -3.05%; in test [3], -6.05%; in test [4] it was 7.5%; in test [5], 3.4%; in test [6], -3.85%.
With `CCOC(=O)/C(C)=C(/C)Nc1ccccc1`, the growth inhibition in test [1] was 1.45%; in test [2], 3.8%; in test [3] it was -1.25%; in test [4], -28.9%; in test [5] it was -10.1%; in test [6] it was 2.7%.
On to `COc1ccc(OC)c(NC(=O)CCC/C(CC(=O)c2ccc(O)c(OC)c2)=N\Nc2ccc([N+](=O)[O-])cc2)c1`, for which the growth inhibition in test [1] is -25.8%; in test [2], -0.7%; in test [3], -38.5%; in test [4] it was 23.1%; in test [5] it was -6%; in test [6] it was -25.6%.
For the compound `O=C(Nc1nc(C23CC4CC(CC(C4)C2)C3)cs1)c1cc2ccccc2oc1=O`, the growth inhibition in test [1] is -1.45%; in test [2] it was -26.5%; in test [3] it was -3.45%; in test [4], -30.4%; in test [5] it was -23.9%; in test [6] it was -17.4%.
Regarding `C#CC(C)(C)Oc1cc(O)c2c(=O)c3ccccc3n(C)c2c1`, the growth inhibition in test [1] was -7.9%; in test [2], -0.35%; in test [3], 12.2%; in test [4], 5.3%; in test [5], 0.2%; in test [6], 0%.
For `O=C1C=CC(=O)N1C(c1ccccc1)(c1ccccc1)c1ccccc1`, the growth inhibition in test [1] is 99% (active); in test [2], 99.7% (active); in test [3], 99.5% (active); in test [4] it was 99% (active); in test [5], 99.5% (active); in test [6] it was 99.5% (active).
For `Nc1cc(=O)[nH]c(N)n1`, the growth inhibition in test [1] was 10.2%; in test [2], -23.9%; in test [3] it was -19.6%; in test [4], -83.9%; in test [5] it was -5%; in test [6], -21.9%.
In the case of `O=[N+]([O-])c1ccc(S(=O)(=O)/N=C/c2ccccc2)cc1`, the growth inhibition in test [1] is 2.2%; in test [2], 9.25%; in test [3], 8.75%; in test [4], 14.7%; in test [5], 14.4%; in test [6] it was 12.3%.
Consider `CCCCC(CC)CN(CC(CC)CCCC)C(=O)C(C)OC(=O)C(CC)CCCC` (centres undefined), for which the growth inhibition in test [1] is 3.7%; in test [2], 6.1%; in test [3], 18%; in test [4], -4.3%; in test [5] it was 14.8%; in test [6], 16.9%.
Consider `O=C(NO)C(=O)Nc1ccc(Cl)cc1[N+](=O)[O-]`, for which the growth inhibition in test [1] is 47%; in test [2], 28.4%; in test [3], 36.5%; in test [4] it was 42%; in test [5], 49.1%; in test [6] it was 44.7%.
As for `CN(C)CCNC(=O)c1ccc(NC(=O)c2nc([N+](=O)[O-])cn2C)cc1`, the growth inhibition in test [1] was -14.2%; in test [2], 10.6%; in test [3], 4.9%; in test [4], -22.6%; in test [5], -8.5%; in test [6], -31.6%.
In the case of `CCN1CCCC(C#N)(c2ccccc2)CC1` (centres undefined), the growth inhibition in test [1] was 14.1%; in test [2], 7.45%; in test [3] it was 14.5%; in test [4], 8.9%; in test [5], 3.2%; in test [6] it was -4.1%.
For `COc1cccc(C2c3cc4c(cc3OC(NNC(N)=O)C2C)OCO4)c1O` (centres undefined), the growth inhibition is -12.8% in test [1]; -8.6% in test [2]; 2.55% in test [3]; 9.9% in test [4]; -2.75% in test [5]; -7.35% in test [6].
Take `NC(=O)c1[nH]c(N=Nc2ccc(S(N)(=O)=O)cc2)nc1N`: the growth inhibition in test [1] was 28.6%; in test [2], 13.6%; in test [3], 15%; in test [4], -5.1%; in test [5], -15.7%; in test [6], 17.9%.
For the compound `C=CCC(OCCC)c1ccc2c(c1)OCO2` (centres undefined), the growth inhibition is -7.1% in test [1]; 0.6% in test [2]; -0.65% in test [3]; 5.05% in test [4]; 3.4% in test [5]; -12.6% in test [6].
For the compound `O=C(O)c1c(Br)c(Br)c(Br)c(Br)c1C(=O)Nc1ccc(Br)cc1`, the growth inhibition in test [1] was 2.25%; in test [2], -1.3%; in test [3], 5.8%; in test [4], -8.6%; in test [5], 2.75%; in test [6], 33.2%.
As to `CCC(C(=O)NC(C)c1ccc(-c2ccccc2)cc1)c1ccccc1` (centres undefined), the growth inhibition is 5.1% in test [1]; 7.55% in test [2]; 10% in test [3]; 13.2% in test [4]; 12.5% in test [5]; -4.7% in test [6].
Regarding `CCCCCCCCC(=O)O` (tested in a mixture with another compound), the growth inhibition in test [1] is 2.3%; in test [2], 6.75%; in test [3], 9.95%; in test [4] it was 12.7%; in test [5], 2.85%; in test [6] it was 29.1%.
With `CCOC(=O)CCC(NC(=O)c1ccc(NCc2nc3c([nH]2)c(=O)n(C)c(=O)n3C)cc1)C(=O)OCC` (centres undefined), the growth inhibition in test [1] was 1.95%; in test [2], 13.3%; in test [3] it was 13.6%; in test [4], 2.6%; in test [5], -8.75%; in test [6], 14.4%.
`Cc1ccccc1SC(c1ccccc1)(c1ccccc1)c1ccccc1`: the growth inhibition in test [1] is -11.2%; in test [2], -25.3%; in test [3], -0.2%; in test [4], -6.55%; in test [5], -6.1%; in test [6], -37.8%.
`CCCCCCCCCCCC(=O)C1=C(O)C(O)CCC1=O` (centres undefined): the growth inhibition is -1.35% in test [1]; -4.7% in test [2]; -6.55% in test [3]; -50% in test [4]; -7.4% in test [5]; -16.9% in test [6].
`O=C1OC(=O)C2C1C1(Cl)CC2(Cl)C(Cl)=C1Cl` (centres undefined): the growth inhibition is -3.05% in test [1]; -31.8% in test [2]; 2% in test [3]; -30.8% in test [4]; -23.1% in test [5]; -18.6% in test [6].
On to `CCCc1[nH]n(-c2cccc([N+](=O)[O-])c2)c(=O)c1N=Nc1ccc(Cl)cc1`, for which the growth inhibition was 40.9% in test [1]; 24.1% in test [2]; 21.5% in test [3]; 20.9% in test [4]; -2.5% in test [5]; 26.9% in test [6].
With `COC(=O)CC(=O)c1cccc([N+](=O)[O-])c1`, the growth inhibition in test [1] is 8.95%; in test [2], -22.1%; in test [3], -3.15%; in test [4] it was 16.5%; in test [5], -26.8%; in test [6], 0.15%.
`O=c1c2ccccc2nc(-c2ccc(Br)cc2)n1NC1OC(CO)C(O)C(O)C1O` (centres undefined): the growth inhibition in test [1] is 7.05%; in test [2], 3.05%; in test [3] it was 5.2%; in test [4] it was -2.2%; in test [5], -9.15%; in test [6], 12.6%.
Regarding `CC(=O)O[C@]12CCCCCC1C1(O)C(O)CCC[C@H]12` (some centres undefined), the growth inhibition in test [1] was -29.4%; in test [2], -19.9%; in test [3], -54.8%; in test [4] it was 17.6%; in test [5], -26.1%; in test [6], -47.3%.
Turning to `CC[C@@H](C)[C@H]([C@H](CC(=O)N1CCC[C@@H]1[C@@H](OC)[C@H](C)C(=O)N[C@H](Cc1ccccc1)c1nccs1)OC)N(C)C(=O)[C@H](NC(=O)[C@@H](C(C)C)N(C)C)C(C)C`, the growth inhibition in test [1] was 6.95%; in test [2], -22.6%; in test [3], -2.2%; in test [4], 8.3%; in test [5] it was 20.3%; in test [6], 16.8%.
With `C[N+](C)(C)CCCCCC[N+](C)(C)C`, the growth inhibition in test [1] is -31.8%; in test [2] it was -15.6%; in test [3], -22.9%; in test [4], -14.2%; in test [5], -31.7%; in test [6], -30.2%.
In the case of `O=C(COc1ccc(Cl)cc1)NC(CO)(CO)CO`, the growth inhibition in test [1] is 22.1%; in test [2], 16.3%; in test [3], 18.9%; in test [4], 43%; in test [5], 17.1%; in test [6], 10.8%.
